Measurements published in PubChem BioAssay.
Activity calls are given as the source filed them. Unless noted, no rule for the calls is given here.

Columns and labels:
[1] = test system: Wnt5a (protein binding on small-molecule microarray); assay: small molecules binding Wnt5a protein – biophysical, small-molecule microarray, 635/667 nm fluorescence, primary screen (AID 1142); details: 635 nm fluorescence, higher = more signal;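 also: fluorescence read at 667 nm with signal to noise per printed feature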
[2] = ATP-based viability of Huh7 replicon cells – cell-based, CellTiter-Glo luminescence, basal, 48 h, cytotoxicity control for HCV replication inhibitor project, primary screen (AID 1143); details: higher = more signal, called active from +8 up or from −8 down;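 also: Huh7 hepatoma cells carrying a hepatitis C replication reporter with no stimulus; test concentration not given here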
[3] = Pseudomonas biofilm growth suppression – PAO1 strain, BacTiter-Glo luminescence, LB-PBS, primary screen (AID 1144); details: P. aeruginosa PAO1 biofilm, 12 h, higher = more signal
[4] = basal CRE-LacZ reporter activity in PC12 – cell-based, unstimulated, primary screen (AID 1145); details: no forskolin, luminescence, 4.5 h, higher = more signal, called active from +8 up or from −8 down
[5] = forskolin-driven CRE-LacZ activity in PC12 – cell-based, CRE-LacZ reporter, forskolin-stimulated, primary screen (AID 1146); details: luminescence, 4.5 h, higher = more signal, called active from +8 up or from −8 down;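 also: PC12 cells with 6xCRE LacZ reporter stimulated by forskolin 10 µM; beta-galactosidase reporter signal reflecting CREB driven transcription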
[6] = target: Streptavidin (Streptomyces avidinii) (UniProt P22629); assay: compounds binding control protein streptavidin – biophysical, small-molecule microarray, 635/667 nm fluorescence, artefact control for SMM compound annotation, primary screen (AID 1147); details: higher = more signal;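 also: signal reflects streptavidin binding to arrayed compounds as a control protein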
[7] = probe aInhba binding on compound microarray – biochemical, small-molecule microarray, 635/667 nm fluorescence, primary screen (AID 1148); details: higher = more signal;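 also: score merges 667nm spot fluorescence with signal-to-noise for antibody binding to printed compounds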
Torsin-1A (Homo sapiens) [8] = target: Torsin-1A (Homo sapiens) (UniProt O14656); assay: TOR1A wild-type binding on microarray – cell lysate, small-molecule microarray, lysate, 635/667 nm, primary screen (AID 1149); details: COS7 hTOR1A-WT lysate, 635 nm fluorescence, higher = more signal
Torsin-1A (Homo sapiens) [9] = target: Torsin-1A (Homo sapiens) (UniProt O14656); assay: torsin A mutant lysate binding on microarrays – cell lysate, small-molecule microarray, COS7 lysate, 635/667 nm fluorescence, primary screen (AID 1150); details: COS7 hTOR1A mutant lysate, 635 nm fluorescence, higher = more signal;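 also: score pools 667 nm emission and signal to noise measuring lysate protein binding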
[10] = test system: Sonic hedgehog protein (Shh); assay: Sonic hedgehog microarray binding compounds – biochemical, small-molecule microarray, 635/667 nm fluorescence, primary screen (AID 1151); details: 635 nm fluorescence, higher = more signal;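 also: Shh protein binding to compounds spotted on small-molecule microarray slides; score combines spot fluorescence intensity with signal-to-noise across triplicate slides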

Chain of Streptavidin (Streptomyces avidinii) (P22629 whole entry, looked up): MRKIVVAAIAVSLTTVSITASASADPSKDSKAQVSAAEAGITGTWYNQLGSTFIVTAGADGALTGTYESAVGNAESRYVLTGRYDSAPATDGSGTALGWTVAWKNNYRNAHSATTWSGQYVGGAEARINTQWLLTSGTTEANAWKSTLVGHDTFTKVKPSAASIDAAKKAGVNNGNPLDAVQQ
Chain of Torsin-1A (Homo sapiens) (O14656 whole entry, looked up): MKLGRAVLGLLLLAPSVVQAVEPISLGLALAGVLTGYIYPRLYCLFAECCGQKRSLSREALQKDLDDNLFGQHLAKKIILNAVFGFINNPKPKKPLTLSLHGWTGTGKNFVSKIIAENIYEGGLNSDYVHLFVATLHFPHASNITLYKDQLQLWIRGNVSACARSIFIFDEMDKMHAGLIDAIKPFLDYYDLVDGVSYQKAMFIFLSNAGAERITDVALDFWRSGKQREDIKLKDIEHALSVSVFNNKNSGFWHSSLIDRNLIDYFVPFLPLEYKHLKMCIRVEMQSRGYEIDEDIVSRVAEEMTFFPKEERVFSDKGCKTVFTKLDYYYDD

Row | Compound | composite z-score [1] | z-score [2] | z-score [3] | z-score [4] | z-score [5] | composite z-score [6] | composite z-score [7] | composite z-score (Torsin-1A (Homo sapiens) [8]) | composite z-score (Torsin-1A (Homo sapiens) [9]) | composite z-score [10]
1 | C=CCC(OC(C)=O)[C@@H]1[C@@H](N(Cc2ccc(-c3ccccc3)cc2)C(=O)c2ccc(-c3ccccc3)cc2)c2cc(OCCCO)ccc2N1C(=O)Cc1ccc(OC)cc1 (stereo not given in full) | 0.0459 | -0.178 (inactive) | 0.318 (inactive) | -0.0247 (inactive) | 0.522 (inactive) | 0.573 | -0.0774 | -0.096 | -0.37 | 0.346
2 | NC(=O)[C@H]1[C@@H]2C(=O)O[C@@H](c3ccccc3)[C@@H](c3ccccc3)N2[C@@H](c2ccc(O)cc2)[C@]12C(=O)Nc1ccc(C#CCCO)cc12 | -0.183 | 0.134 (inactive) | -0.453 (inactive) | -0.258 (inactive) | 0.278 (inactive) | -1.57 | -0.0044 | -1.39 | 0.806 | 0.35
3 | CC(=O)NCCCC[C@@H]1NC(=O)[C@H]2C[C@@H](C(=O)NCCCCCCN(C)C)[C@@H](c3cccc(OCCO)c3)N2C1=O | 0.906 | -0.102 (inactive) | -0.542 (inactive) | 0.0084 (inactive) | 0.172 (inactive) | 0.369 | 0.222 | 1.37 | 1.88 | 2.22
4 | C#C[C@H](O[Si](C#Cc1ccccc1)(C(C)C)C(C)C)c1ccccc1 | -0.0449 | -1.33 (inactive) | -0.368 (inactive) | -0.258 (inactive) | 6.27 (inactive) | -0.636 | -0.242 | -0.234 | -0.543 | -0.154
5 | CCCNC(=O)[C@@H]1c2ccccc2C(=O)N(C2CCCCC2)[C@H]1c1ccc(CO)cc1 | 0.15 | -0.64 (inactive) | -0.255 (inactive) | -0.062 (inactive) | -0.224 (inactive) | 0.573 | 0.0589 | -0.244 | 0.0805 | 0.573
6 | O=C1O[C@@H](c2ccccc2)[C@@H](c2ccccc2)N2[C@@H](c3ccc(OCCO)cc3)[C@]3(C(=O)Nc4ccc(C#CCCO)cc43)[C@@H](C(=O)N3CCN(c4ncccn4)CC3)[C@H]12 | 0.544 | -0.284 (inactive) | -0.132 (inactive) | 0.478 (inactive) | 0.0989 (inactive) | 0.509 | 0.0403 | 0.376 | 0.5 | 1.93
7 | O=C(NCc1ccccc1)[C@@]1(Cc2ccccc2)COC(c2ccc(OCCCO)cc2)=N1 | 0.369 | -4.7 (inactive) | -0.607 (inactive) | -0.0157 (inactive) | -1.27 (inactive) | 0.191 | -0.0087 | -0.0265 | 0.737 | -0.587
8 | CC(c1ccccc1)C(O)C1C=CC2C(=O)N(C)C(=O)C2N1N(c1ccccc1)c1ccccc1 (stereo not given) | 0.156 | 0.066 (inactive) | -0.131 (inactive) | 0.443 (inactive) | 0.696 (inactive) | 0.377 | 0.153 | 0.18 | 0.426 | -0.586
9 | O=C1C[C@@](C(=O)NC2CC2)(c2ccc([N+](=O)[O-])cc2)[C@@H](c2ccc(CO)cc2I)N1CC12CC3CC(CC(C3)C1)C2 | 0.157 | -5.82 (inactive) | 0.87 (inactive) | 0.818 (inactive) | 1.25 (inactive) | 0.376 | -0.134 | -0.371 | 0.362 | 1.95
10 | CCOC(=O)C[C@H]1[C@H](OC(=O)c2ccccc2-c2ccccc2)[C@@H](NC(=O)c2ccc(-c3ccccc3)cc2)c2cc(OCCCO)ccc2N1C(=O)Cc1ccc(OC)cc1 | 0.17 | 0.132 (inactive) | 0.846 (inactive) | 2.3 (inactive) | 0.41 (inactive) | 0.0511 | 0.038 | -0.153 | 1.02 | 0.56
11 | COC(=O)C(CC#Cc1ccc2c(c1)[C@]1(C(=O)N2)[C@H](C(=O)N2CCCCCCC2)[C@H]2C(=O)O[C@H](c3ccccc3)[C@H](c3ccccc3)N2[C@@H]1c1ccc(O)cc1)C(=O)OC | -0.593 | -4.23 (inactive) | 0.144 (inactive) | 0.0736 (inactive) | -0.928 (inactive) | -1.01 | 0.539 | -0.998 | -0.529 | -0.657
12 | CC(C)[Si](OCC[C@H]1O[C@]2(C(=O)N(Cc3ccccc3)c3ccccc32)[C@@H](C)[C@@H]1[Si](C)(C)O)(C(C)C)C(C)C | 0.0427 | -0.555 (inactive) | 0.735 (inactive) | 0.223 (inactive) | -0.242 (inactive) | -0.0546 | -0.171 | 0.399 | -0.131 | 0.255
13 | C=CC[C@]1(C(=O)N2CCCCC2)N=C(c2ccc(OCCCO)cc2)O[C@H]1c1ccccc1N=[N+]=[N-] | 0.824 | -3.21 (inactive) | -0.903 (inactive) | -0.174 (inactive) | -1.18 (inactive) | 1.87 | 0.0355 | 1.02 | 1.06 | 0.377
14 | COC(=O)[C@@]1(Cc2ccc(OC)cc2)[C@H]2c3cc(C(=O)N(C)C)n(CCc4ccc(OC)c(Br)c4)c3C[C@H]2CN1C(=O)c1ccccc1 | 0.839 | -3.88 (inactive) | 0.28 (inactive) | 0.39 (inactive) | 0.0318 (inactive) | 1.95 | 0.993 | -0.242 | 0.733 | 0.116
15 | CCOC(=O)C1=CC[C@@H](c2ccccc2)N(S(=O)(=O)c2ccc(C)cc2)[C@H]1C | 0.532 | -4.32 (inactive) | 0.165 (inactive) | -0.0137 (inactive) | -0.664 (inactive) | 1.85 | -0.153 | 1.41 | 1.25 | 0.747
16 | C=C[C@H](OC)[C@@H](OC(=O)Nc1ccc(SC)cc1)c1ccc(O)c(F)c1 | 0.418 | -0.731 (inactive) | -0.782 (inactive) | 5.83 (inactive) | -0.362 (inactive) | -0.174 | -0.0695 | 0.373 | 0.23 | 1.6
17 | C[C@H]1C2[C@H](Cc3ccccc3)NC(=O)[C@]23C(=O)N[C@H](Cc2ccccc2)C(=O)N[C@@H](Cc2ccccc2)C(=O)NC/C=C\C/C=C/C3[C@@H]2O[C@]12C (stereo not given in full) | 0.0327 | -3.18 (inactive) | 0.593 (inactive) | 0.311 (inactive) | -1.85 (inactive) | -0.214 | 0.173 | -0.0236 | 0.147 | 1.65
18 | CCCC[C@@H]1C[C@H]1[C@@H](NC(=O)c1cccs1)c1ccc(Cl)cc1 | -0.29 | -3.19 (inactive) | -0.288 (inactive) | 0.39 (inactive) | 0.958 (inactive) | -1.05 | -0.224 | -0.989 | -1.01 | -1.75
19 | O=C/C=C/c1ccc(/C=C/c2ccccc2)cc1 | -0.378 | -2.23 (inactive) | -0.0603 (inactive) | -0.141 (inactive) | -0.795 (inactive) | -0.0122 | -0.128 | -0.373 | -0.479 | 0.609
20 | O=C1C[C@@](C(=O)NCCN2CCOCC2)(c2ccc([N+](=O)[O-])cc2)[C@@H](c2ccc(CO)cc2)N1C1CCCCC1 | 0.25 | 0.204 (inactive) | 0.82 (inactive) | 0.351 (inactive) | -0.303 (inactive) | 0.316 | 0.196 | 0.143 | 0.555 | 0.452
21 | COCCOC(=O)N1C(=O)[C@@]2(c3cc(C#CC4=CCCCC4)ccc31)[C@H](C(=O)NC[C@H](O)c1ccccc1)[C@H]1C(=O)O[C@H](c3ccccc3)[C@H](c3ccccc3)N1[C@@H]2c1ccccc1OCCO | 0.255 | -5.75 (inactive) | 0.423 (inactive) | 0.48 (inactive) | -0.99 (inactive) | 0.634 | 0.243 | 0.453 | 0.509 | 1.53
22 | O=C1O[C@H](c2ccccc2)[C@H](c2ccccc2)N2[C@H]1[C@@H](C(=O)NC[C@H](O)c1ccccc1)[C@]1(C(=O)Nc3ccc(C#CC4(O)CCCCCC4)cc31)[C@H]2c1ccc(OCCO)cc1 | 0.288 | -5.26 (inactive) | -0.37 (inactive) | -0.231 (inactive) | -0.581 (inactive) | 0.463 | 0.0082 | 0.127 | 0.644 | 0.756
23 | Cc1ccc(S[C@]2(C(=O)O)CC(=O)N(Cc3cc(C(F)(F)F)cc(C(F)(F)F)c3)[C@@H]2c2ccc(CO)cc2I)cc1 | 0.176 | -2.71 (inactive) | 0.519 (inactive) | 0.261 (inactive) | 0.859 (inactive) | -0.718 | -0.106 | -1.1 | -0.3 | 0.42
24 | CC(C)C[C@@H]1NC(=O)[C@H]2C[C@@H](C(=O)NCCCCCC[N+](C)(C)C)[C@@H](c3ccc(O)cc3)N2C1=O | -0.266 | -0.0365 (inactive) | -0.337 (inactive) | -0.122 (inactive) | -0.281 (inactive) | -0.308 | -0.0719 | 0.87 | 0.951 | 1.7
25 | O=C1C2C=CC(C(O)C(c3ccccc3)c3ccccc3)N(Nc3ccc([N+](=O)[O-])cc3)C2C(=O)N1c1ccccc1 (stereo not given) | 0.528 | -0.664 (inactive) | -1.81 (inactive) | -0.433 (inactive) | 0.384 (inactive) | 1.13 | 0.0183 | 0.738 | 0.871 | 0.762
26 | Cc1ccc(S(=O)(=O)N2[C@@H](c3ccccc3)C(C(=O)O)=CC[C@H]2c2ccccc2)cc1 | 0.105 | -0.498 (inactive) | 0.0815 (inactive) | 0.0707 (inactive) | -0.303 (inactive) | 0.263 | 0.0631 | 0.195 | -0.0024 | -0.497
27 | Cc1ccc(N2C(=O)c3ccccc3[C@@H](C(=O)NCC(F)(F)F)[C@@H]2c2ccc(CO)cc2)nc1 | 0.0023 | -0.977 (inactive) | 0.00438 (inactive) | 0.791 (inactive) | 0.495 (inactive) | -1.62 | 0.17 | -1.76 | -1.78 | 0.0716
28 | COCCCNC(=O)[C@@]1(c2ccc([N+](=O)[O-])cc2)CC(=O)N(C2CCCCC2)[C@@H]1c1ccc(CO)cc1 | -0.155 | -1.72 (inactive) | 0.0997 (inactive) | -0.269 (inactive) | 0.207 (inactive) | -0.826 | -0.417 | 0.661 | -0.699 | -0.256
